From PubChem
SNCA expr inhib = Primary qHTS assay for inhibitors of alpha-synuclein gene (SNCA) expression; HEK-293 SNCA-luciferase knock-in, luminescence, 24 h; 0.17% of 140,000 active; Potency, µM (top dose mostly 57.2 µM), for the others: at the highest dose activity change, negative = inhibition, actives largely listed as inhibitors;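 note: plate controls were DMSO cells for no effect and cell-free wells for full effect; nearly all actives have a fitted effect of over 45% in size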
NIH3T3 tox = Cytotoxic Profiling in NIH 3T3 Cell Line of Diverse Libraries Using Quantitative High-Throughput Screening | NIH 3T3 viability, CellTiter-Glo ATP luminescence, 48-72 h | Potency, µM (doses to about 96.7 µM), for inactives: at the top dose activity change, negative = cytotoxicity, hits mostly inhibitors | 4.3% of 94,000 active; note: % is set by controls: 0 for no effect and ±100 for the full control effect; nearly all actives have a fitted effect of over 55% in size
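Cytotoxicity is measured as loss of cellular ATP: NIH 3T3 cells (400/well) are exposed to compound for 48 or 72 hr at 37 °C, then CellTiter-Glo luminescence is imaged after 10 min at room temperature.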
hNpr1 antagonist = Natriuretic polypeptide receptor (hNpr1) antagonism - Primary qHTS; HEK293 hNpr1 GloSensor cGMP, ANP-stimulated luminescence; Potency, µM (highest dose often 46.3 µM), without a hit: at the top dose activity change, negative = inhibition, hits mostly inhibitors; Atrial natriuretic peptide receptor 1 (Homo sapiens), P16066; 1.6% of 76,000 active; calls by dose curve; note: % is set by controls: 0 for no effect and ±100 for the full control effect; nearly all actives have a fitted effect of over 60% in size
Target sequence (P16066 whole entry, looked up): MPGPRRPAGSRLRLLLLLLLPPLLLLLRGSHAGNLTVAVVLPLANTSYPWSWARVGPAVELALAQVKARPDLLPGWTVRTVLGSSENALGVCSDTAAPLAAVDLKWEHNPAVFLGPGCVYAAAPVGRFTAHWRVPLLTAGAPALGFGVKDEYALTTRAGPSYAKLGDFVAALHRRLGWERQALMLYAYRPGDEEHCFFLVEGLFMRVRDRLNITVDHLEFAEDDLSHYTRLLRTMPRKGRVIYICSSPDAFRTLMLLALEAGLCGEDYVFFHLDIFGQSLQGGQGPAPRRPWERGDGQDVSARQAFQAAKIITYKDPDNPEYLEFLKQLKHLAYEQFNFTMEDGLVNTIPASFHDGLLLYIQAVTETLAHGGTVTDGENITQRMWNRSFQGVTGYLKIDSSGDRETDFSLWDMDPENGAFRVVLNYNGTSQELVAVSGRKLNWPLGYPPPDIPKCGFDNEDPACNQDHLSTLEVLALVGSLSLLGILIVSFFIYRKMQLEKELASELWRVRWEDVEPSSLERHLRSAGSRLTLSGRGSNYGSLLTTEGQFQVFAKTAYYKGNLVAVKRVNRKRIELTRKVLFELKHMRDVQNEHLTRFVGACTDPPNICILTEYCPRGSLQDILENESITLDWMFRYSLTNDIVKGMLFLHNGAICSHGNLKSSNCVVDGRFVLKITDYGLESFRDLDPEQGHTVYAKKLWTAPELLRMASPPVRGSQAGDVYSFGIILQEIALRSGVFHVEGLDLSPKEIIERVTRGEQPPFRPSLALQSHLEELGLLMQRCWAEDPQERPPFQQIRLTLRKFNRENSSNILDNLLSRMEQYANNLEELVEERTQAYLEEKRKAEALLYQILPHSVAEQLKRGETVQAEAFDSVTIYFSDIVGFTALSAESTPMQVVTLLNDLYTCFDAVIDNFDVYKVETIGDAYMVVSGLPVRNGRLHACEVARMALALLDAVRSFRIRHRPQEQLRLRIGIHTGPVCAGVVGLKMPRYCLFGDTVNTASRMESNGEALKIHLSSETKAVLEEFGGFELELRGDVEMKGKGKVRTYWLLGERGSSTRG
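HEK293 cells stably expressing human Npr1 and cGMP GloSensor pGS-40F, loaded 2 h with 2% GloSensor reagent, given compound 30 min at room temperature. Luminescence read before and 20 min after 0.1 nM hNppA.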
FLuc inh-1 = Firefly luciferase inhibition profiling of diverse chemical library using quantitative high-throughput screening; purified P. pyralis luciferase, luminescence, biochemical; Potency, µM (highest dose often 115 µM), most hits filed as inhibitors; 2.5% of 76,000 active; note: % is set by controls: 0 for no effect and ±100 for the full control effect; nearly all actives have a fitted effect of over 65% in size
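Purified 10nM P. pyralis luciferase with 10uM D-luciferin and 10uM ATP in 50mM Tris acetate pH 7.5, 10mM Mg acetate, 0.01% Tween-20, 0.05% BSA. qHTS titration; luminescence read by CCD imager.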
HEK cytotox = Cytotoxic Profiling in HEK 293 Cell Line of Diverse Libraries Using Quantitative High-Throughput Screening. HEK 293 viability, ATP luminescence (CellTiter-Glo), 48-72 h. Potency, µM (top dose mostly 115 µM), inactives show top-dose activity change, negative = cytotoxicity, hits mostly inhibitors. 6.6% of 94,000 active; note: % is set by controls: 0 for no effect and ±100 for the full control effect; nearly all actives have a fitted effect of over 60% in size
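qHTS cytotoxicity; HEK 293, 250 cells/well; compound pinned; 48 or 72 hr, 37 degree Celsius, 5% CO2, 95% humidity; CellTiter-Glo, 10 min RT; luminescence (ATP).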
HEK293 viab = GF-AFC viability counterscreen for inhibitors of alpha-synuclein gene (SNCA) expression; HEK-293-SNCA-luc viability, GF-AFC fluorescence, 24 h; 0.12% of 150,000 active; Potency, µM (titrated, usually from 57.1 µM), for inactives: at the top dose activity change, negative = cytotoxicity, usual class: cytotoxic; AID 1671193, 2021;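 note: 0% = DMSO-treated cells and -100% = medium-only wells without cells; nearly all actives have a fitted effect of over 30% in size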
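HEK-293-SNCA-luc cells (1500/well) plated 24 h, then exposed 24 h to a dilution series; GF-AFC added 30 min at 37C, fluorescence 405/540 nm; normalised to medium-only and DMSO wells, Hill fit.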
FLuc SDR -ATP = Firefly luciferase (FLuc-C-HiBiT) SDR gain of signal screen - without ATP. shares compounds with FLuc inh-1. Purified FLuc-C-HiBiT, Nano-Glo HiBiT luminescence, no ATP. Potency, µM (titrated, usually from 32.7 µM), inactives show at the top dose activation (signal gain), most hits filed as activators. 7.8% of 1,300 active. AID 1963318, 2024; note: nearly all actives have a fitted effect of over 55% in size
FLuc SDR ATP = Firefly luciferase (FLuc-C-HiBiT) SDR gain of signal screen - plus ATP | shares compounds with FLuc inh-1 | purified FLuc-C-HiBiT + ATP, HiBiT complementation luminescence | 8.7% of 1,300 active | AID 1963319, 2024 | Potency, µM (doses to about 32.7 µM), without a hit: at the top dose activation (gain of signal), hits mostly activators;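 note: signal reports ligand binding via conformational change of the enzyme rather than luciferase catalysis; % of control where 0% means no effect; nearly all actives have a fitted effect of over 55% in size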
FLuc inh-2 = Firefly luciferase (FLuc-C-HiBiT) enzymatic inhibition screen - Functional assay | 42% of 1,300 active | Potency, µM (titrated, usually from 32.7 µM), without a hit: at the top dose activity change, negative = inhibition, actives largely listed as inhibitors | shares compounds with FLuc inh-1 | AID 1963320, 2024 | purified FLuc-C-HiBiT enzyme, luciferin luminescence; note: % is set by controls: 0 for no effect and ±100 for the full control effect; nearly all actives have a fitted effect of over 70% in size
The depositor's hits bear a star; [ ] = another dose, or the depositor's remark. Rows were chosen to be rich in hits. Some 7.4% of all compounds tested hit in one or more screens of this group. Unless noted, calls come from the whole dose curve; as a rule, active = well fitted curve in the direction sought with a large enough effect; inconclusive = small, poorly fitted or top-dose-only effect, or another doubt; inactive = no such curve, though single readings can be large; an effect the other way counts as inactive or inconclusive. Potency is the fitted concentration of half-maximal effect.

For COCCNC(=O)C[C@@H]1C[C@@H](C(C)C)[C@H](CNS(=O)(=O)c2ccccc2)C=C1C the results were SNCA expr inhib -6%[87.6 µM], NIH3T3 tox 112µM*, hNpr1 antagonist -4%[70.6 µM], FLuc inh-1 inactive, HEK cytotox -22%[172 µM] and HEK293 viab -23%[87.6 µM].
`CC(=O)N1Cc2ccccc2CC2(CCN(Cc3ccncc3)C2)C1` (stereo not given) gave SNCA expr inhib inconclusive, NIH3T3 tox -10%, HEK cytotox -16% and HEK293 viab 10%.
CC(C)NC(=O)C1CCCN(c2ccnc3ccnn23)C1 (stereo not given) was read as SNCA expr inhib -5%[87.6 µM], NIH3T3 tox -28%[138 µM], HEK cytotox -16%[172 µM] and HEK293 viab -8%[87.6 µM].
For O=C(NC1CC1)c1cc2n(n1)CC(c1ccc3c(c1)OCO3)OC2 (stereo not given) the results were SNCA expr inhib inconclusive, NIH3T3 tox inconclusive, hNpr1 antagonist -2%, FLuc inh-1 inactive, HEK cytotox -28% and HEK293 viab -1%.
COc1ccc(Nc2n[nH]c(C(O)c3cccc(C(F)(F)F)c3)n2)cc1OC (stereo not given) was read as SNCA expr inhib -26%[87.6 µM], NIH3T3 tox -22%[138 µM], hNpr1 antagonist -24%[70.6 µM], FLuc inh-1 inactive, HEK cytotox inconclusive and HEK293 viab -4%[87.6 µM].
`Cc1ccc(Cl)cc1-n1nnc(-c2nsc(NC(=O)c3ccccc3Cl)n2)c1C` gave SNCA expr inhib 24%, HEK293 viab -8%, FLuc SDR -ATP 11%, FLuc SDR ATP 9% and FLuc inh-2 -6%.
CCNC(=O)C1C(c2cccc(NC(=O)c3ccc(C)cc3)c2)OC(=O)N1Cc1ccc(F)cc1 (stereo not given) was read as SNCA expr inhib 167%, NIH3T3 tox inconclusive, hNpr1 antagonist 11µM*, FLuc inh-1 2.2µM*, HEK cytotox inconclusive, HEK293 viab -8%, FLuc SDR -ATP 17%, FLuc SDR ATP 1.6µM* and FLuc inh-2 1.8µM*.
For COc1cccc(CNC(=O)c2ccc3oc(-c4cccnc4)nc3c2)c1 the results were SNCA expr inhib 31%, NIH3T3 tox inconclusive, HEK cytotox inconclusive and HEK293 viab 9%.
Screening CC(=O)c1cccc(Nc2nn(-c3ccc(OC(F)(F)F)cc3)nc2C(C)=O)c1 returned SNCA expr inhib -4%, HEK293 viab 8%, FLuc SDR -ATP 24%, FLuc SDR ATP 14% and FLuc inh-2 inconclusive.
Cc1cccc(C(=O)N2CCC(c3nc(C4CCOCC4)no3)C2)c1 (stereo not given) was read as SNCA expr inhib 10%, NIH3T3 tox -11%, hNpr1 antagonist 20%, FLuc inh-1 inactive, HEK cytotox -5% and HEK293 viab -6%.
